Here are results for nine compounds from PubChem BioAssay (NCI).

Test in all cases: NCI-60 one-dose screen, 48 h (100 = growth as untreated, 0 = no growth, -100 = all killed)
Conditions in all cases: 10 µM unless noted

Test [1] has as its system SR leukemia.
Test [2] relates to RPMI-8226 leukemia.
Test [3] concerns OVCAR-8 ovarian.
Test [4] has as its system OVCAR-5 ovarian.
Test [5] relates to OVCAR-4 ovarian.
Test [6] concerns SK-OV-3 ovarian.
The subject of test [7] is IGROV1 ovarian.
The test system of test [8] is OVCAR-3 ovarian.
Test [9] deals with HS 578T breast.
In test [10] the test system is NCI/ADR-RES ovarian.
Test [11] has as its system T-47D breast.
For test [12], the system named is BT-549 breast.
In test [13] the test system is MDA-MB-435 melanoma.
For test [14], the system named is SW-620 colon.
Test [15] has as its system MCF7 breast.
In test [16] the test system is HCT-116 colon.
Test [17] concerns HCC-2998 colon.
Test [18] relates to KM12 colon.

About 83,000 compounds went through this panel and 20% of them were active in at least one assay; those are over-represented in the sample as a whole.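 Results are percent growth after 48 hours of single-concentration exposure. 100 means growth as in untreated cells, lower positive values show inhibition; negative values down to -100 show cell death.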 Unmarked numbers belong to inactive results. The source made the active and inactive calls. The calls were made as follows: active = growth percent below 10; inactive = the rest.

For `C#C[C@]1(O)CC[C@H]2[C@@H]3CC=C4c5sc(-c6cccc(C)c6)nc5CC[C@]4(C)[C@H]3CC[C@@]21C`, the growth in [1] is 38.6%; in [2], -6.87% (active); in [3], 89.9%; in [4] it was 73.8%; in [5], 81.2%; in [6], 88.9%. For the same compound, the growth in [7] was 68.8%; in test [8] it was 89.2%; in [9], 40.8%; in test [10] it was 80.9%; in [11], 78.6%; in test [12], 71.5%. Also, the growth in test [13] is 82.8%; in test [14], 84.8%; in test [15] it was 34.9%; in [16], 68.2%; in test [17], 72.5%; in test [18], 54.3%.

In the case of `CCCN1C2CCC1/C(=C\c1ccc(OC)cc1)C(=O)/C2=C/c1ccc(OC)cc1`, the growth was 45.4% in test [1]; 40.7% in test [2]; 72.6% in [3]; 93.5% in test [4]; 73.5% in [5]; 79.4% in test [6]. Also, the growth is 82.2% in test [7]; 81.8% in test [8]; 92% in test [9]; 77% in test [10]; 45.3% in [11]; 87.2% in test [12]. Further, the growth was 63.5% in [13]; 90.4% in test [14]; 75.8% in test [15]; 61.9% in test [16]; 91.9% in test [17]; 74.2% in test [18].

In the case of `CCOc1ccc(-c2cc(C3(S(=O)(=O)c4ccc(C)cc4)CC=CC3)on2)cc1`, the growth was 69.1% in test [1]; 62.4% in test [2]; 90.4% in test [3]; 101% in [4]; 74.3% in test [5]; 91% in test [6]. Also, the growth is 88.5% in [7]; 92% in [8]; 96.4% in test [9]; 71% in test [10]; 64.4% in [11]; 94.8% in test [12]. Besides, the growth in [13] is 95.1%; in [14], 89.4%; in [15], 95.9%; in test [16], 82.3%; in test [17] it was 97.1%; in test [18], 94.4%.

Consider `CC(=O)OCC(=O)O[C@@H]1C[C@]2(C(C)C)O[C@@]1(C)[C@@H]1CC[C@@H](C)[C@H]1[C@@H]2OC(=O)/C=C/c1ccccc1`, for which the growth is 78.4% in test [1]; 73.7% in [2]; 25% in test [3]; 99.8% in test [4]; 87.9% in test [5]; 87.7% in [6]. In addition, the growth was 106% in test [7]; 90.9% in [8]; -18% (active) in [9]; 21.7% in test [10]; 48.6% in test [11]; 2.51% (active) in [12]. The growth was 95% in test [13]; 104% in test [14]; 77.8% in [15]; 81.5% in test [16]; 101% in test [17]; 90.2% in test [18].

Consider `O=C(CSc1nnc(-c2cc(-c3ccc(Cl)cc3)nc3ccccc23)n1-c1ccccc1)Nc1ccc(Cl)cc1`, for which the growth is 78.6% in [1]; 102% in test [2]; 98.3% in [3]; 102% in [4]; 108% in test [5]; 94.6% in [6]. Further, the growth was 97.8% in test [7]; 106% in [8]; 109% in test [9]; 99.4% in [10]; 96.5% in [11]; 110% in test [12]. Moreover, the growth is 102% in test [13]; 106% in test [14]; 88.3% in test [15]; 86.3% in test [16]; 111% in test [17]; 102% in [18].

As to `O=C(Nc1ccc(Oc2cccc(F)c2)c(Cl)c1)c1cnccn1`, the growth in [1] was 20.8%; in test [2] it was 18%; in test [3] it was 37.5%; in test [4], 56.6%; in test [5], 44.5%; in test [6], 86%. Further, the growth is 40.5% in [7]; -17.8% (active) in [8]; 27.8% in test [9]; 9.06% (active) in [10]; 38.3% in [11]; 59.9% in [12]. The growth was -21.2% (active) in [13]; 22.7% in test [14]; 17.5% in [15]; 32% in [16]; 56.2% in test [17]; 30.3% in [18].

For `CNC1=C(Br)C(=O)c2c(C(=O)OC)c(C)nc(C)c2C1=O`, the growth was 86.5% in test [1]; 75.8% in [2]; 38.7% in test [3]; 97.3% in test [4]; 35.4% in test [5]; 116% in [6]. Besides, the growth in test [7] is 67.6%; in test [8], 1.75% (active); in [9] it was 72.4%; in test [10] it was 74.7%; in test [11] it was 62.8%; in test [12] it was 104%. Moreover, the growth in test [13] is -66.8% (active); in test [14], 48.2%; in [15] it was 45.2%; in test [16] it was 25.3%; in test [17], 69.6%; in test [18], 62.4%.

In the case of `Cc1nn(C)c2ncnc(Nc3ccccc3Br)c12`, the growth was 84.8% in test [1]; 95.2% in test [2]; 106% in [3]; 99.6% in test [4]; 109% in test [5]; 99% in [6]. Besides, the growth in test [7] is 105%; in test [8] it was 108%; in test [9], 101%; in [10], 107%; in test [11], 94.8%; in [12], 108%. In addition, the growth in test [13] was 106%; in test [14], 106%; in [15] it was 95.6%; in [16] it was 110%; in test [17], 108%; in test [18], 108%.

For `N#CSCc1cc(Cl)c(CSC#N)cc1Cl`, the growth is 10.8% in test [1]; 48.6% in [2]; 94.9% in test [3]; 82.9% in [4]; 80.5% in [5]; 101% in test [6]. Moreover, the growth is 84.7% in [7]; 71.3% in test [8]; 82.3% in test [9]; 84.5% in [10]; 90% in test [11]; 39.7% in [12]. For the same compound, the growth in test [13] is 34.9%; in test [14], 20.6%; in test [15], 24.5%; in test [16], 34.7%; in [17], 97%; in [18], 85.5%.
